This note sets out measurements from PubChem BioAssay (EPA / NIEHS).

Structures are written as SMILES. Activity calls are given as the source filed them. How the source made its calls: active means hit-call score of the fitted dose curve at least 0.9, where 1 is the maximum; inactive means score below 0.9.

Holding throughout (conditions): mRNA level, 48 h; actives raise or lower the signal
Read-out in assay [1]: Heat shock 70 kDa protein 1 (HSPA1A), gene 3303
In words: LTEA_HepaRG_HSPA1A: Life Technologies and Expression Analysis (LTEA) Assay for Heat shock 70 kDa protein 1 (HSPA1A) using HepaRG (AID 2283502). The method in brief: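 Cells were plated and cultured for 48 h, then switched to serum-free induction medium. Chemicals were added at eight half-log concentrations up to 100 uM for 48 h. RNA was then isolated and HSPA1A measured by qRT-PCR with bidirectional curve fitting against DMSO.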

Read-out in assay [2]: Hypoxia-inducible factor 1-alpha (Homo sapiens) (UniProt Q16665)
In words: LTEA_HepaRG_HIF1A: Life Technologies and Expression Analysis (LTEA) Assay for Hypoxia-inducible factor 1 (HIF1A) Trancription factor using HepaRG (AID 2283503). The method in brief: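 HIF1A transcript level read by qRT-PCR (ACTB, GAPDH, POLR2A normalization) after 48 h chemical exposure of HepaRG cultures. Eight half-log concentrations, top 100 uM, 0.5% DMSO vehicle, duplicates; bidirectional curve fit against DMSO baseline.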

Read-out in assay [3]: 3-Hydroxy-3-Methylglutaryl-CoA Synthase 2 (HMGCS2), HMGCS2 (gene 3158)
In words: LTEA_HepaRG_HMGCS2: Life Technologies and Expression Analysis (LTEA) Assay for 3-Hydroxy-3-Methylglutaryl-CoA Synthase 2 (HMGCS2) using HepaRG (AID 2283504). Summed up:
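qRT-PCR read-out of HMGCS2 transcript, normalised to three housekeeping genes, in HepaRG cells after 48 h chemical exposure. Eight-point curves from 100 uM, half-log dilutions, 0.5% DMSO vehicle; gain or loss fitted relative to DMSO baseline.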

Read-out in a further assay: HGF (gene 3082)
The assay is described as follows: LTEA_HepaRG_HGF: Life Technologies and Expression Analysis (LTEA) Assay for Hepatocyte Growth Facto (HGF) using HepaRG (AID 2283505). The method in brief: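 HepaRG, 48 h dosing, 8-pt half-log series from 100 uM in 0.5% DMSO, duplicates. Readout: TaqMan qRT-PCR of HGF mRNA, housekeeping-normalized; bidirectional curve fit vs DMSO baseline.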

Read-out in assay [4]: Insulin Like Growth Factor 1 (IGF1), IGF1 (gene 3479)
In words: LTEA_HepaRG_IGF1: Life Technologies and Expression Analysis (LTEA) Assay for Insulin Like Growth Factor 1 (IGF1) using HepaRG (AID 2283506). The method in brief: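 Cells are thawed, plated and cultured 48 h, then exposed in duplicate to chemical (highest 100 uM, half-log steps, 0.5% DMSO) for another 48 h. Total RNA is analysed by Fluidigm qRT-PCR for IGF1 expression relative to vehicle.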

Read-out in assay [5]: Intercellular Adhesion Molecule 1 (ICAM1), ICAM1 (gene 3383)
The assay is described as follows: LTEA_HepaRG_ICAM1: Life Technologies and Expression Analysis (LTEA) Assay for Intercellular Adhesion Molecule 1 (ICAM1) using HepaRG (AID 2283507). Summed up:
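HepaRG, 48 h exposure, 8-pt half-log series from 100 uM, 0.5% DMSO vehicle, duplicates. Readout: TaqMan qRT-PCR mRNA, housekeeping-normalized (ACTB/GAPDH/POLR2A). Bidirectional curve fit vs DMSO baseline.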

Read-out in assay [6]: Insulin-like growth factor-binding protein 1 (IGFBP1), IGFBP1 (gene 3484)
The assay is described as follows: LTEA_HepaRG_IGFBP1: Life Technologies and Expression Analysis (LTEA) Assay for Insulin-like growth factor-binding protein 1 (IGFBP1) using HepaRG (AID 2283508). Summed up:
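qRT-PCR mRNA read-out (TaqMan, Fluidigm array), normalised to three housekeeping genes; HepaRG cells, 48 h exposure, 8-pt half-log series from 100 uM, 0.5% DMSO vehicle; bidirectional curve fit vs DMSO baseline.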

Read-out in assay [7]: Interleukin 6 (IL6), IL6 (gene 3569)
The assay is described as follows: LTEA_HepaRG_IL6: Life Technologies and Expression Analysis (LTEA) Assay for Interleukin 6 (IL6) using HepaRG (AID 2283509). The method in brief:
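Transcript levels, normalized to three housekeeping genes, were quantified by qRT-PCR after 48 h chemical treatment of HepaRG cells. Eight-point half-log series from 100 uM in 0.5% DMSO, duplicates. Fitted both directions against DMSO baseline.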

Read-out in assay [8]: Interleukin 6 Receptor (IL6R), IL6R (gene 3570)
In words: LTEA_HepaRG_IL6R: Life Technologies and Expression Analysis (LTEA) Assay for Interleukin 6 Receptor (IL6R) using HepaRG (AID 2283510). The method in brief: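 Cells were thawed, plated and cultured 48 h, then medium was changed to serum-free induction medium. Chemicals were added in duplicate (100 uM top, half-log steps, 0.5% DMSO) for 48 h. Lysates were analyzed by qRT-PCR for IL6R expression.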

Read-out in assay [9]: Potassium channel subfamily K member 1 (KCNK1), KCNK1 (gene 3775)
In words: LTEA_HepaRG_KCNK1: Life Technologies and Expression Analysis (LTEA) Assay for Potassium channel subfamily K member 1 (KCNK1) using HepaRG (AID 2283511). Summed up: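 KCNK1 transcript measured by TaqMan qRT-PCR against three housekeeping genes, after HepaRG cells were treated 48 h with eight half-log concentrations (top 100 uM, 0.5% DMSO). Curves fitted bidirectionally relative to vehicle.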

Read-out in assay [10]: Keratin 19 (KRT19), KRT19 (gene 3880)
In words: LTEA_HepaRG_KRT19: Life Technologies and Expression Analysis (LTEA) Assay for Keratin 19 (KRT19) using HepaRG (AID 2283512). The method in brief: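 HepaRG, 48 h chemical exposure, 8-pt half-log CRC from 100 uM, 0.5% DMSO vehicle, duplicates. Readout: TaqMan qRT-PCR of KRT19 mRNA, housekeeping-normalized (ACTB/GAPDH/POLR2A). Bidirectional fit vs DMSO baseline.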

Read-out in assay [11]: Lipase C (LIPC), LIPC (gene 3990)
In words: LTEA_HepaRG_LIPC: Life Technologies and Expression Analysis (LTEA) Assay for Lipase C (LIPC) using HepaRG (AID 2283514). The method in brief: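 LIPC expression was quantified by qRT-PCR against three housekeeping genes (ACTB, GAPDH, POLR2A). Differentiated human HepaRG cells received eight half-log doses (top 100 uM, 0.5% DMSO) in duplicate for 48 h; fitting bidirectional relative to DMSO.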

Read-out in assay [12]: Lipoprotein lipase (LPL), LPL (gene 4023)
In words: LTEA_HepaRG_LPL: Life Technologies and Expression Analysis (LTEA) Assay for Lipoprotein lipase (LPL) using HepaRG (AID 2283515). Summed up: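 LPL transcript levels quantified by TaqMan qRT-PCR against three housekeeping genes after 48 h chemical treatment of HepaRG cells. Eight-point half-log series from 100 uM in 0.5% DMSO, tested in duplicate; bidirectional fitting versus vehicle.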

Read-out in assay [13]: MicroRNA 122 (MIR122), gene 406906
In words: LTEA_HepaRG_MIR122: Life Technologies and Expression Analysis (LTEA) Assay for MicroRNA 122 (MIR122) using HepaRG (AID 2283516). Further: the transcript read is the microRNA miR-122. Summed up:
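Human liver HepaRG cultures receive test chemicals for 48 h at eight half-log concentrations from 100 uM. Expression is quantified by qRT-PCR with ACTB/GAPDH/POLR2A normalization and fitted bidirectionally against 0.5% DMSO.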

Read-out in assay [14]: matrix metalloproteinase-10 (MMP10), MMP10 (gene 4319)
In words: LTEA_HepaRG_MMP10: Life Technologies and Expression Analysis (LTEA) Assay for matrix metalloproteinase-10 (MMP10) using HepaRG (AID 2283517). The method in brief: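 Expression measured by TaqMan qRT-PCR with ACTB/GAPDH/POLR2A normalisation after 48 h chemical exposure of HepaRG cells. Eight half-log concentrations, top 100 uM, 0.5% DMSO vehicle, duplicates; gain or loss fitted against vehicle.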

Read-out in another assay: MYC, MYC (gene 4609)
The assay is described as follows: LTEA_HepaRG_MYC: Life Technologies and Expression Analysis (LTEA) Assay for MYC using HepaRG (AID 2283518). Summed up: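 qRT-PCR read-out of MYC transcript (Fluidigm TaqMan, housekeeping-normalized) after 48 h chemical exposure of HepaRG cells; eight concentrations, top 100 uM, half-log steps. Bidirectional curve fitting against 0.5% DMSO vehicle baseline.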

Read-out in assay [15]: matrix metalloproteinase-3 (MMP3), MMP3 (gene 4314)
In words: LTEA_HepaRG_MMP3: Life Technologies and Expression Analysis (LTEA) Assay for matrix metalloproteinase-3 (MMP3) using HepaRG (AID 2283519). Summed up:
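Fluidigm-based TaqMan qRT-PCR, normalized to ACTB, GAPDH and POLR2A and fitted bidirectionally versus 0.5% DMSO, measured transcript levels. Treatment: duplicate 48 h exposures of HepaRG cells, ~100,000/well, to eight half-log concentrations topping at 100 uM.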

Read-out in assay [16]: Paternally Expressed 10 (PEG10), PEG10 (gene 23089)
In words: LTEA_HepaRG_PEG10: Life Technologies and Expression Analysis (LTEA) Assay for Paternally Expressed 10 (PEG10) using HepaRG (AID 2283520). The method in brief: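 Human HepaRG cultures are dosed for 48 h across an eight-point half-log series starting at 100 uM, with 0.5% DMSO as vehicle and baseline. Gain or loss of PEG10 transcript is measured by qRT-PCR and fitted in both directions.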

Read-out in assay [17]: Nuclear factor NF-kappa-B p105 subunit (Homo sapiens) (UniProt P19838)
The assay is described as follows: LTEA_HepaRG_NFKB1: Life Technologies and Expression Analysis (LTEA) Assay for Nuclear Factor Kappa B Subunit 1 (NFKB1) using HepaRG (AID 2283521).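 Further: TaqMan qRT-PCR transcript normalised to ACTB GAPDH and POLR2A housekeeping genes.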 The method in brief:
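Differentiated human HepaRG cells were exposed for 48 h in serum-free induction medium to eight concentrations (top 100 uM, half-log steps, 0.5% DMSO), in duplicate. NFKB1 mRNA was measured by TaqMan qRT-PCR, normalized to ACTB/GAPDH/POLR2A, and fitted bidirectionally against DMSO.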

Read-out in assay [18]: JUN Transcription Factor, JUN (gene 3725)
The assay is described as follows: LTEA_HepaRG_JUN: Life Technologies and Expression Analysis (LTEA) Assay for JUN Transcription Factor using HepaRG (AID 2283513). The method in brief: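 Read-out is JUN transcript level by TaqMan qRT-PCR, normalized to ACTB, GAPDH and POLR2A, after 48 h chemical treatment of HepaRG cells. Concentration-response spanned eight half-log points up to 100 uM in 0.5% DMSO.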

Sequence of Hypoxia-inducible factor 1-alpha (Homo sapiens) (Q16665 whole entry, looked up): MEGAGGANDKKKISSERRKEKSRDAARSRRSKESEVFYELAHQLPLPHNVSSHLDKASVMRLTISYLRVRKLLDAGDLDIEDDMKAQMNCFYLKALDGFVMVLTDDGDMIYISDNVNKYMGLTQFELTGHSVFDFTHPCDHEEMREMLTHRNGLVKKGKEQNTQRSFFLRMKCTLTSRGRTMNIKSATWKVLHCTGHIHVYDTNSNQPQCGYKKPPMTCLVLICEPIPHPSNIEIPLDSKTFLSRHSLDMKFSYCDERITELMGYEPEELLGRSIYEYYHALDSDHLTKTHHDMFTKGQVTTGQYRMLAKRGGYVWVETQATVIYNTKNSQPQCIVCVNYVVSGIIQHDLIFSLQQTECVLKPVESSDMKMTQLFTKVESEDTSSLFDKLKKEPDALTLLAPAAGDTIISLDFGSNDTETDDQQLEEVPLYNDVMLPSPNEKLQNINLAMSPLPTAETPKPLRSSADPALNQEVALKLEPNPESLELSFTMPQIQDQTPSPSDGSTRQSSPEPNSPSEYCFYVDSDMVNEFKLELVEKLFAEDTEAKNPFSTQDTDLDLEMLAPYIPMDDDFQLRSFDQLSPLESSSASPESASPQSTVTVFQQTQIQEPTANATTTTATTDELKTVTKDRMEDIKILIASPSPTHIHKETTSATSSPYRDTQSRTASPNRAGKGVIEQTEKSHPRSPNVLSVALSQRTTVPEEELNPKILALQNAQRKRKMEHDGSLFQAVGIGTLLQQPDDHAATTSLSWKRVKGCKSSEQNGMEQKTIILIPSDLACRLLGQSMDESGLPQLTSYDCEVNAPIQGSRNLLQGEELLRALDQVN
Sequence of Nuclear factor NF-kappa-B p105 subunit (Homo sapiens) (P19838 whole entry, looked up): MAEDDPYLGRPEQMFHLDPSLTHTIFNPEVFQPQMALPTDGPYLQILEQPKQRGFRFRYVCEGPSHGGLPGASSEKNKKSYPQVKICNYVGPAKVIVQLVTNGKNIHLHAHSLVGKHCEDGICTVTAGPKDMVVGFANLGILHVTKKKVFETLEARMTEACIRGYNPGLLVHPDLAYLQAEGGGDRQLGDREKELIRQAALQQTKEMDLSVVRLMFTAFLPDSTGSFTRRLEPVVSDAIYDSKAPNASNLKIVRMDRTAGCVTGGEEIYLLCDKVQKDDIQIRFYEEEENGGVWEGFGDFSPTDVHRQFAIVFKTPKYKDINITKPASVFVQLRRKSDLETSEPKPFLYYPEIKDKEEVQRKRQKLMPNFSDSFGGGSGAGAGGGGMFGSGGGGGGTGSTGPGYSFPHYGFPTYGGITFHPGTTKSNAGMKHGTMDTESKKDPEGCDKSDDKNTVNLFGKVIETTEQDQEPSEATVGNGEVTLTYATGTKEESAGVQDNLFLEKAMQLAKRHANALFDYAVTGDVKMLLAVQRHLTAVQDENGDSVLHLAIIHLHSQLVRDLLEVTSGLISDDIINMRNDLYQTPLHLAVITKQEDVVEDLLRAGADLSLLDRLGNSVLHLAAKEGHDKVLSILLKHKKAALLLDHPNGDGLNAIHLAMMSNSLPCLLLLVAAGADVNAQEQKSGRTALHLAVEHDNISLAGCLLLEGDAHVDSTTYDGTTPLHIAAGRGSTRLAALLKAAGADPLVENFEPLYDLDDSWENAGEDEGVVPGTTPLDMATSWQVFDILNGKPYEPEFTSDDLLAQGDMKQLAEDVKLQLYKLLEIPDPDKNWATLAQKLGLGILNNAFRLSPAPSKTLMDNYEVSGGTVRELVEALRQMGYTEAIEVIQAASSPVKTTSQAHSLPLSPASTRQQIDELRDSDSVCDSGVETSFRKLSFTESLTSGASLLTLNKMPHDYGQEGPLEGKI

For the compound `COP(=O)(NC(C)=O)SC` (centres undefined), the call (in assay [1]; in assay [2]; in [3]; with HGF (gene 3082); in assay [4]; in assay [5]) was inactive. The result in assay [6], in [7], in [8], in assay [9], in assay [10] and in assay [11] was inactive. Also, the outcome in [12] is “inactive”; in assay [13], “inactive”; in [14], “inactive”; in the assay with MYC, MYC (gene 4609), “inactive”; in assay [15], “inactive”; in [16], “inactive”.
For the compound `O=c1ccc(=O)[nH][nH]1`, the compound was classed as inactive (in assay [1]; in assay [2]; in [3]; in the assay with HGF (gene 3082); in [4]; in assay [5]). The result in assay [6], in assay [7], in assay [8], in assay [9], in assay [10] and in assay [11] was inactive. Further, the result in assay [12], in assay [13], in assay [14], in assay [15], in [16] and in assay [17] was inactive.
As for `CC(C1CC1)C(O)(Cn1cncn1)c1ccc(Cl)cc1` (centres undefined), the result (in assay [1]; in [2]; in the assay with HGF (gene 3082); in assay [5]; in [6]; in [7]) was inactive. The compound was called inactive in [8], in assay [9], in [10], in assay [11], in assay [12] and in assay [13]. Moreover, the compound was called inactive in assay [14], in assay [16] and in assay [17]. Further, the results for the AC50 in assay [3] and in [4] were 83.6 µM (active) and 37 µM (active), respectively.
As for `CN1COCN(Cc2cnc(Cl)s2)C1=N[N+](=O)[O-]`, the result (in [1]; in assay [2]; in assay [3]; in the assay with HGF (gene 3082); in [4]; in assay [5]) was inactive. Besides, the compound was classed as inactive in assay [6], in assay [7], in assay [8], in [9], in assay [10] and in assay [11]. Moreover, the result in assay [12], in assay [13], in assay [14], in assay [15], in assay [16] and in assay [17] was inactive.
As for `CC1=NNC(=O)N(/N=C/c2cccnc2)C1`, the call (in assay [1]; in [2]; in assay [3]; in the assay with HGF (gene 3082); in assay [4]; in assay [5]) was inactive. In addition, the compound was classed as inactive in assay [7], in assay [8], in [9], in assay [10], in assay [18] and in assay [11]. Moreover, the outcome in assay [12] was “inactive”; in [13] it was “inactive”; in assay [14], “inactive”; with MYC, MYC (gene 4609) it was “inactive”; in [15], “inactive”; in [16] it was “inactive”. For the same compound, the compound was classed as inactive in assay [17].
As to `COc1cccc(C(=O)NN(C(=O)c2cc(C)cc(C)c2)C(C)(C)C)c1C`, the compound was called inactive (in assay [1]; in [2]; in [3]; with HGF (gene 3082); in assay [5]; in assay [6]). Also, the compound was classed as inactive in assay [7], in assay [8], in assay [9], in [10], in [18] and in assay [11]. The result in assay [12], in [13], in assay [14], in assay [15], in [16] and in assay [17] was inactive. Further, in [4], the AC50 was 74.6 µM (active).

As usually defined, the AC50 is the concentration giving half of the maximal activity seen.
